# From PubChem BioAssay (NCI)
# About 83,000 compounds went through this panel and 20% of them were active in at least one assay; those are over-represented in the sample as a whole.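 The test compound was applied at a single concentration to cells in 96-well plates for 48 hours, and percent growth was recorded.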 Unmarked numbers belong to inactive results. Activity calls are given as the source filed them. The calls were made as follows: active = growth percent below 10; inactive = the rest.
# Legend:
# Assay in all cases: NCI-60 one-dose screen, 48 h (100 = growth as untreated, 0 = no growth, -100 = all killed)
# Details in all cases: 10 µM unless noted
# SK-MEL-2 melanoma = test system: SK-MEL-2 melanoma
# EKVX NSCLC = test system: EKVX NSCLC
# SN12C renal = test system: SN12C renal
# UO-31 renal = test system: UO-31 renal
# TK-10 renal = test system: TK-10 renal
# ACHN renal = test system: ACHN renal
# CAKI-1 renal = test system: CAKI-1 renal
# A498 renal = test system: A498 renal
# CCRF-CEM leukemia = test system: CCRF-CEM leukemia
# MOLT-4 leukemia = test system: MOLT-4 leukemia
# SR leukemia = test system: SR leukemia
# RPMI-8226 leukemia = test system: RPMI-8226 leukemia
# OVCAR-8 ovarian = test system: OVCAR-8 ovarian
# OVCAR-5 ovarian = test system: OVCAR-5 ovarian
# SK-OV-3 ovarian = test system: SK-OV-3 ovarian
# IGROV1 ovarian = test system: IGROV1 ovarian
# OVCAR-3 ovarian = test system: OVCAR-3 ovarian
# HS 578T breast = test system: HS 578T breast
# NCI/ADR-RES ovarian = test system: NCI/ADR-RES ovarian
# OVCAR-4 ovarian = test system: OVCAR-4 ovarian
Structure (SMILES),growth (SK-MEL-2 melanoma),growth (EKVX NSCLC),growth (SN12C renal),growth (UO-31 renal),growth (TK-10 renal),growth (ACHN renal),growth (CAKI-1 renal),growth (A498 renal),growth (CCRF-CEM leukemia),growth (MOLT-4 leukemia),growth (SR leukemia),growth (RPMI-8226 leukemia),growth (OVCAR-8 ovarian),growth (OVCAR-5 ovarian),growth (SK-OV-3 ovarian),growth (IGROV1 ovarian),growth (OVCAR-3 ovarian),growth (HS 578T breast),growth (NCI/ADR-RES ovarian),growth (OVCAR-4 ovarian)
O=C(NN1C(=O)/C(=C/C=C/c2ccc([N+](=O)[O-])o2)SC1=S)c1cccc(O)c1,-88.2% (active),-96.8% (active),-99.8% (active),-98.6% (active),-96.3% (active),-100% (active),-100% (active),2.42% (active),0.334% (active),2.92% (active),2.86% (active),-10.1% (active),-80.3% (active),-98.5% (active),-80.9% (active),-97.9% (active),-100% (active),-14.6% (active),-32.1% (active),
CC12CC[C@@H]3[C@]4(C)COC(c5cn[nH]c5-c5ccc(Cl)cc5)O[C@@H]4CC[C@@]3(C)[C@@H]1CC(C1=CCOC1=O)O2 (some centres undefined),29.7%,36.1%,48.5%,21%,35.3%,33.8%,49.8%,85.6%,32.8%,-16.8% (active),16.5%,12%,55.5%,62.3%,55%,51%,42.6%,51%,42.5%,
S=C(Nc1ccc(OCc2nc3ccccc3[nH]2)cc1)NC1CCCCC1,123%,104%,87.8%,96.8%,130%,101%,100%,150%,95%,98.3%,105%,101%,95.1%,117%,108%,107%,123%,102%,106%,
O=C(c1ccccc1)c1ccc2nc(-c3cccc(Cl)c3)[nH]c2c1,106%,105%,99.5%,95.4%,95.9%,100%,106%,114%,113%,103%,117%,114%,103%,107%,99.9%,113%,116%,108%,104%,
Clc1cccc(Cl)c1/C=C/c1cc(/C=C/c2ccc(Br)cc2)c2ccccc2n1,123%,89.8%,93.2%,70.2%,126%,100%,73.4%,142%,85%,84.8%,92.4%,86.6%,101%,97.4%,98.2%,96.6%,111%,,95.5%,93.8%
Cc1cc(C)cc(C(=O)Nc2cccc(-c3cn(-c4ccc(S(N)(=O)=O)cc4)nn3)c2)c1,12.8%,55.7%,32.6%,68.2%,-9.72% (active),22.5%,59.7%,-13.4% (active),30.4%,25.3%,51.6%,89.8%,18.7%,81.5%,9.56% (active),15.4%,87.4%,,55.9%,42.1%
O=C1Nc2cc(Cl)ccc2/C1=C/c1cccc(OCc2ccccn2)c1,41%,15%,-15% (active),29.7%,35.5%,16.9%,16.8%,123%,2.33% (active),4.01% (active),-0.484% (active),-5.52% (active),-21% (active),-7.05% (active),52.1%,17.2%,23.5%,,-16.7% (active),49.1%
O=C(/C=C/c1cccc(OCc2ccc(F)cc2)c1)c1nc2ccccc2[nH]1,104%,38%,76.9%,69.4%,79%,78.9%,67.3%,112%,6.9% (active),-11.2% (active),-44% (active),-50.4% (active),83.2%,122%,92.9%,93.5%,68.2%,,72.5%,62.5%
O=c1c2ccccc2nc(-c2ccccc2)n1/N=C/c1ccc2ccccc2c1,116%,80.3%,52.5%,58.5%,72.9%,42.5%,48.5%,94.6%,51.9%,19.5%,11.5%,39%,50.6%,69.4%,68.5%,55.6%,67.4%,,53.5%,85.8%
N#Cc1c(-c2cccc(O)c2O)cc(-c2ccc3ccccc3c2)[nH]c1=O,98.8%,74.5%,58.4%,55.9%,85.4%,56.4%,75.6%,82.1%,13.4%,29.9%,12.1%,60.9%,69.8%,79.5%,77.6%,48.8%,18.9%,,90.6%,69.5%
N#Cc1c(-c2cccnc2)cc(-c2ccc3ccccc3c2)[nH]c1=O,110%,87.1%,74.3%,79%,109%,90.2%,89.7%,111%,82%,91.5%,73.7%,51.5%,78%,106%,112%,97.6%,102%,,75.3%,64.6%
CC1=C(C(=O)OCc2ccccc2)C(c2ccc(-n3cncn3)cc2)n2c(nc3ccccc32)N1 (centres undefined),80.6%,48.4%,72.9%,51.6%,89.7%,51.3%,42.8%,79.8%,16.1%,36.6%,18%,35.4%,86.6%,79.3%,73.8%,62.2%,24.2%,,41.5%,83.2%
COc1ccc(/C=C2\C(=O)Nc3ccc(Cl)cc32)cc1OCc1ccccn1,96.2%,23.8%,44.3%,5.88% (active),63.6%,12.2%,24.3%,120%,50.8%,45.7%,31.4%,39.5%,31.6%,50%,63.3%,45.5%,51.6%,,27.3%,8.08% (active)
Cn1nc(C(F)(F)F)cc1-c1cc(Cl)c(COc2ccc(Cl)cc2)c(-c2ccc(Cl)c(C(F)(F)F)c2)c1O,-81.6% (active),-2.8% (active),-51.4% (active),-48.4% (active),3.16% (active),-5.03% (active),-15.9% (active),-11.9% (active),-34.3% (active),-23.1% (active),-32.4% (active),-39.2% (active),-25.6% (active),-1.15% (active),-14.5% (active),5.06% (active),-8.73% (active),,-34.8% (active),13.9%
N#Cc1cnn(C(=O)c2ccccc2Br)c1NC(=O)c1ccc(Br)cc1Cl,111%,100%,104%,85.9%,101%,103%,94.5%,106%,94.5%,99.9%,78.2%,102%,104%,102%,86.7%,115%,119%,,98.7%,101%
COc1ccc(-c2cc(C(=O)NCc3ccccc3)nn2-c2ccc(S(C)(=O)=O)cc2)cc1OC,119%,97.5%,88.1%,77%,106%,104%,87.1%,99.9%,101%,-4.09% (active),82.3%,86.9%,100%,102%,105%,122%,115%,,107%,94.3%
